Measured values as given in PubChem BioAssay (EPA / NIEHS).
Inconclusive results are not listed. Calls of active or inactive are those of the source. The calls were made as follows, unless noted: active = hit-call score of the fitted dose curve at least 0.9, where 1 is the maximum; inconclusive = response in the unintended direction; inactive = score below 0.9.

What was measured:
[1] = target: Nucleoli Translocation, AR (gene 367) (UniProt P10275); assay: UPITT_HCI_U2OS_AR_TIF2_Nucleoli_Antagonist: University of Pittsburgh U2OS Androgen Receptor-Transcriptional Intermediary Factor 2 (AR-TIF2) Antagonism High Content Imaging Assay for Nucleoli Translocation (AID 2283997)
Method in brief: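 An antagonist-mode imaging screen: engineered U2OS (AR-RFP, TIF2-GFP) exposed to 20 uM compound, 0.2% DMSO. Activity reflects nucleolar red fluorescence change relative to DHT baseline.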

[2] = target: Nucleoli Translocation, AR (gene 367) (UniProt P10275); assay: UPITT_HCI_U2OS_AR_TIF2_Nucleoli_Agonist: University of Pittsburgh U2OS Androgen Receptor-Transcriptional Intermediary Factor 2 (AR-TIF2) Agonism High Content Imaging Assay for Nucleoli Translocation (AID 2283998)
Method in brief: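 Cells express human AR fused to red fluorescent protein and TIF2 fused to GFP. Red fluorescence in the nucleolar region was quantified by high-content imaging and fitted as gain-of-signal against a DMSO baseline. Compounds were tested at 0.195 to 50 uM final (0.5% DMSO).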

[3] = target: Ratio of Nucleoli Translocation and Cytoplasm, AR (gene 367) (UniProt P10275); assay: UPITT_HCI_U2OS_AR_TIF2_Nucleoli_Cytoplasm_Ratio_Antagonist: University of Pittsburgh U2OS Androgen Receptor-Transcriptional Intermediary Factor 2 (AR-TIF2) Antagonism High Content Imaging Assay for Ratio of Nucleoli Translocation and Cytoplasm (AID 2283999);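 also: antagonists lower the DHT-driven ratio of nucleolar to cytoplasmic red signal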
Method in brief: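 Read-out is the ratio of nucleolar to cytoplasmic AR-RFP fluorescence, imaged by high-content microscopy in U2OS cells coexpressing TIF2-GFP. Single-point 20 uM screen, triplicate confirmation, then 0.195–50 uM dose response; activity referenced to DHT baseline.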

[4] = target: Ratio of Nucleoli Translocation and Cytoplasm, AR (gene 367) (UniProt P10275); assay: UPITT_HCI_U2OS_AR_TIF2_Nucleoli_Cytoplasm_Ratio_Agonist: University of Pittsburgh U2OS Androgen Receptor-Transcriptional Intermediary Factor 2 (AR-TIF2) Agonism High Content Imaging Assay for Ratio of Nucleoli Translocation and Cytoplasm (AID 2284000);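 also: hits raise the red nucleolar to cytoplasm ratio above vehicle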
Method in brief: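 Primary screen at 20 uM final (0.2% DMSO), then triplicate confirmation and dose-response from 0.195 to 50 uM final (0.5% DMSO). Cells: U2OS with AR-RFP and TIF2-GFP. Endpoint is the nucleoli/cytoplasm red-fluorescence ratio, gain-of-signal vs DMSO.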

[5] = target: Retinoic acid receptor RXR-alpha (Homo sapiens) (UniProt P19793); assay: TOX21_TR_RXR_BLA_Antagonist_Followup_ratio: Tox21 Thyroid Hormone Receptor beta Retinoid X Receptor alpha (RXRa) Antagonism Beta-lactamase (BLA) Follow-Up Assay, Ratio (AID 2283972)
Method in brief: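 RXRa-UAS-bla HEK293T cells in phenol red-free DMEM with 2% charcoal-stripped FBS; compounds at 11 concentrations in triplicate, 16 h at 37C. LiveBLAzer FRET-B/CCF4-AM substrate 2 h at room temperature; read as 460:530 nm ratio versus DMSO.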

[6] = CCTE_Simmons_MITO_basal_resp_rate: CCTE's HepG2 Seahorse XF Respirometric Screening Assay at Basal Respiratory State, Simmons Lab (AID 2284001; active = hit-call score of the fitted dose curve at least 0.9, where 1 is the maximum; inactive = score below 0.9); conditions: actives raise or lower the signal
Method in brief: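 Readout is oxygen consumption rate after test compound injection, measured by Seahorse XF in HepG2 cells. Seven concentrations from 125 nM up to 100 uM final are tested, and activity in either direction is fitted against DMSO.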

[7] = system: DIO1 (gene 1733); assay: CCTE_GLTED_hDIO1: CCTE's human Deiodinase 1 (DIO1) Inhibition Assay, Great Lakes Toxicology and Ecology Division (GLTED) Lab (AID 2283987);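 also: isolated human DIO1 enzyme in a cell-free setup rather than cells; enzyme activity read as free iodide liberated from substrate via Sandell-Kolthoff colorimetry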
Method in brief: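 Cell-free human DIO1 enzyme was incubated with test chemical for 3 h, and iodide released from substrate was measured by Sandell-Kolthoff absorbance. Loss of signal versus DMSO baseline indicated inhibition; plates were run in triplicate.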

[8] = CCTE_Harrill_HTTr_Viability_DMEM_6hr: (Pilot) CCTE's 6-hour Cell Viability Assessment for the High-Throughput Transcriptomics (HTTr) Platform, in MCF-7 cells cultured in DMEM + 10% fetal bovine serum, Harrill Lab (AID 2283973; active = hit-call score of the fitted dose curve at least 0.9, where 1 is the maximum; inactive = score below 0.9)
Method in brief: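 Propidium iodide uptake imaged by high-content analysis after six hours of chemical treatment in an eight-concentration series. Cells: MCF-7 grown in DMEM with 10% fetal bovine serum; DMSO as baseline.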

[9] = CCTE_Harrill_HTTr_Viability_DMEM_12hr: (Pilot) CCTE's 12-hour Cell Viability Assessment for the High-Throughput Transcriptomics (HTTr) Platform, in MCF-7 cells cultured in DMEM + 10% fetal bovine serum, Harrill Lab (AID 2283974; active = hit-call score of the fitted dose curve at least 0.9, where 1 is the maximum; inactive = score below 0.9)
Method in brief: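 Propidium iodide dye exclusion imaged by high-content microscopy after 12 h chemical exposure (eight concentrations) of MCF-7 cells grown in DMEM plus 10% FBS; values fitted in both directions relative to DMSO.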

[10] = CCTE_Harrill_HTTr_Viability_DMEM_24hr: (Pilot) CCTE's 24-hour Cell Viability Assessment for the High-Throughput Transcriptomics (HTTr) Platform, in MCF-7 cells cultured in DMEM + 10% fetal bovine serum, Harrill Lab (AID 2283975; active = hit-call score of the fitted dose curve at least 0.9, where 1 is the maximum; inactive = score below 0.9)
Method in brief: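 Pilot study: propidium iodide dye exclusion, imaged by high content microscopy, after 24 h compound exposure (eight concentrations) in MCF-7 cultured in DMEM + 10% fetal bovine serum; DMSO served as negative control and baseline.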

[11] = CCTE_Harrill_HTTr_Viability_PRF_DMEM_6hr: (Pilot) CCTE's 6-hour Cell Viability Assessment for the High-Throughput Transcriptomics (HTTr) Platform, in MCF-7 cells cultured phenol red-free DMEM + 10% charcoal-stripped fetal bovine serum, Harrill Lab (AID 2283976; active = hit-call score of the fitted dose curve at least 0.9, where 1 is the maximum; inactive = score below 0.9)
Method in brief: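 Membrane integrity by high-content imaging of propidium iodide uptake, six hours after dosing with eight concentrations. Cells: MCF-7 grown in phenol red-free DMEM plus 10% charcoal-stripped serum; DMSO serves as baseline for bidirectional fits.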

[12] = CCTE_Harrill_HTTr_Viability_PRF_DMEM_12hr: (Pilot) CCTE's 12-hour Cell Viability Assessment for the High-Throughput Transcriptomics (HTTr) Platform, in MCF-7 cells cultured in phenol red-free DMEM + 10% charcoal-stripped fetal bovine serum, Harrill Lab (AID 2283977; active = hit-call score of the fitted dose curve at least 0.9, where 1 is the maximum; inactive = score below 0.9)
Method in brief: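 Membrane integrity was scored via propidium iodide dye exclusion imaging, fitted in both directions relative to DMSO. Compounds ran as eight-point dilutions for 12 hours on MCF-7 grown in phenol red-free DMEM plus 10% charcoal-stripped serum.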

[13] = CCTE_Harrill_HTTr_Viability_PRF_DMEM_24hr: (Pilot) CCTE's 24-hour Cell Viability Assessment for the High-Throughput Transcriptomics (HTTr) Platform, in MCF-7 cells cultured in phenol red-free DMEM + 10% charcoal-stripped fetal bovine serum, Harrill Lab (AID 2283980; active = hit-call score of the fitted dose curve at least 0.9, where 1 is the maximum; inactive = score below 0.9)
Method in brief: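 Propidium iodide exclusion imaged at 24 h after dosing scores viability; cells were MCF-7 grown in phenol red-free DMEM plus 10% charcoal-stripped serum, tested in eight concentrations, fitted in both directions against DMSO.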

[14] = CCTE_Harrill_HTTr_Apoptosis_DMEM_6hr: (Pilot) CCTE's 6-hour Apoptosis Assessment for the High-Throughput Transcriptomics (HTTr) Platform, in MCF-7 cells cultured in DMEM + 10% fetal bovine serum, Harrill Lab (AID 2283981; active = hit-call score of the fitted dose curve at least 0.9, where 1 is the maximum; inactive = score below 0.9)
Method in brief: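 MCF-7 cells grown in DMEM + 10% FBS were exposed for 6 hours to an eight-point dilution series. CellEvent Caspase 3/7 Green signal was imaged; activity fitted bidirectionally against DMSO.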

[15] = CCTE_Harrill_HTTr_Apoptosis_DMEM_12hr: (Pilot) CCTE's 12-hour Apoptosis Assessment for the High-Throughput Transcriptomics (HTTr) Platform, in MCF-7 cells cultured in DMEM + 10% fetal bovine serum, Harrill Lab (AID 2283982; active = hit-call score of the fitted dose curve at least 0.9, where 1 is the maximum; inactive = score below 0.9)
Method in brief: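 Caspase-3/7 activity was measured by high-content imaging (CellEvent Caspase 3/7 Green) after a 12-hour exposure of MCF-7 cells grown in DMEM with 10% FBS. Eight-point concentration series, fitted bidirectionally against vehicle.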

[16] = CCTE_Harrill_HTTr_Apoptosis_DMEM_24hr: (Pilot) CCTE's 24-hour Apoptosis Assessment for the High-Throughput Transcriptomics (HTTr) Platform, in MCF-7 cells cultured in DMEM + 10% fetal bovine serum, Harrill Lab (AID 2283983; active = hit-call score of the fitted dose curve at least 0.9, where 1 is the maximum; inactive = score below 0.9)
Method in brief: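 Caspase-3/7 activity read by high-content imaging (CellEvent Green reagent) 24 h after dosing. MCF-7 cells grown in DMEM with 10% FBS received an eight-point concentration series; fits were bidirectional versus DMSO.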

[17] = CCTE_Harrill_HTTr_Apoptosis_PRF_DMEM_6hr: (Pilot) CCTE's 6-hour Apoptosis Assessment for the High-Throughput Transcriptomics (HTTr) Platform, in MCF-7 cells cultured phenol red-free DMEM + 10% charcoal-stripped fetal bovine serum, Harrill Lab (AID 2283984; active = hit-call score of the fitted dose curve at least 0.9, where 1 is the maximum; inactive = score below 0.9)
Method in brief: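 Caspase-3/7 activity (CellEvent Green) read by high-content imaging 6 h after dosing, eight concentrations. Cells: MCF-7, phenol red-free DMEM with 10% charcoal-stripped serum. Curves fit both directions against DMSO.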

[18] = CCTE_Harrill_HTTr_Apoptosis_PRF_DMEM_24hr: (Pilot) CCTE's 24-hour Apoptosis Assessment for the High-Throughput Transcriptomics (HTTr) Platform, in MCF-7 cells cultured in phenol red-free DMEM + 10% charcoal-stripped fetal bovine serum, Harrill Lab (AID 2283986; active = hit-call score of the fitted dose curve at least 0.9, where 1 is the maximum; inactive = score below 0.9)
Method in brief: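 Eight concentrations tested for 24 h on MCF-7 grown in charcoal-stripped serum, phenol red-free DMEM. High content imaging of CellEvent Caspase 3/7 Green signal gives apoptosis read-out, fitted both ways relative to DMSO.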

[19] = target: Retinoic acid receptor RXR-alpha (Homo sapiens) (UniProt P19793); assay: TOX21_TR_RXR_BLA_Agonist_Followup_ratio: Tox21 Thyroid Hormone Receptor beta Retinoid X Receptor alpha (RXRa) Agonism Beta-lactamase (BLA) Follow-Up Assay, Ratio (AID 2283968)
Method in brief: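 Read-out: blue/green (460:530 nm) FRET ratio from cleaved vs uncleaved CCF4 substrate, fitted for gain of signal relative to DMSO. Cells: HEK293T with RXRa-UAS-bla reporter; 16 h compound exposure, 11 concentrations, triplicate.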

[20] = TOX21_TR_RXR_BLA_Agonist_Followup_viability: Viability Assessment in the Tox21 Thyroid Hormone Receptor beta Retinoid X Receptor alpha (RXRa) Agonism Beta-lactamase (BLA) Follow-Up Assay (AID 2283970)
Method in brief: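 CellTiter-Glo ATP quantitation as viability read-out in RXRa-bla HEK293T cells (2,500/well, charcoal-stripped 2% FBS medium), 16h compound incubation at 37C. Loss of signal versus DMSO taken as cytotoxicity, analyzed by bidirectional curve fitting.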

Measured: AC50

Chain of Nucleoli Translocation, AR (gene 367) (P10275 whole entry, looked up, the tested form may be a part): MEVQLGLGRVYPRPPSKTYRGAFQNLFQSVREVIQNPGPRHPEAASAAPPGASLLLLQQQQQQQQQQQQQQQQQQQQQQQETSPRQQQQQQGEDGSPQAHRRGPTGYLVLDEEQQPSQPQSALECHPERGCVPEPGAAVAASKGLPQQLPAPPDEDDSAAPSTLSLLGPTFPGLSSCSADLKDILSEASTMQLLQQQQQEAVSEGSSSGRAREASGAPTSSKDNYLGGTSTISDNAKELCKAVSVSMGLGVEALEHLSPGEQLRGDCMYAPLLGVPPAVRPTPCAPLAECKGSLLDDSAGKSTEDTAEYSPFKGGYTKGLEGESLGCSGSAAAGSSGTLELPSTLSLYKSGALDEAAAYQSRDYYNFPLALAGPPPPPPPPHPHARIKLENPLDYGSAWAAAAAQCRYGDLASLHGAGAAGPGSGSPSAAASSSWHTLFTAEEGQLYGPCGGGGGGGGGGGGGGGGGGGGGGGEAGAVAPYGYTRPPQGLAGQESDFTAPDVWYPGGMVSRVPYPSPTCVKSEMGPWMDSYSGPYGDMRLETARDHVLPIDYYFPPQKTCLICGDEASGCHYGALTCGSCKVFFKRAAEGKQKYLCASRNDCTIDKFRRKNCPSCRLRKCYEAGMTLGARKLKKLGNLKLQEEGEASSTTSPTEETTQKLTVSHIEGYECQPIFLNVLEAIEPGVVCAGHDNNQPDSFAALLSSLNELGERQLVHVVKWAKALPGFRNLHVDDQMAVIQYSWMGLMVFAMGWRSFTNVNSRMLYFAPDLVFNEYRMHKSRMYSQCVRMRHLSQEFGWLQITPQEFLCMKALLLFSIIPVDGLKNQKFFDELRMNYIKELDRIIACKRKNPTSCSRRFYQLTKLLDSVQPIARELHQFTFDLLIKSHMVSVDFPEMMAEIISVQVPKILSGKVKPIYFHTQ
Chain of Ratio of Nucleoli Translocation and Cytoplasm, AR (gene 367) (P10275 whole entry, looked up): as the sequence (P10275 whole entry, looked up, the tested form may be a part) above
Chain of Retinoic acid receptor RXR-alpha (Homo sapiens) (P19793 whole entry, looked up): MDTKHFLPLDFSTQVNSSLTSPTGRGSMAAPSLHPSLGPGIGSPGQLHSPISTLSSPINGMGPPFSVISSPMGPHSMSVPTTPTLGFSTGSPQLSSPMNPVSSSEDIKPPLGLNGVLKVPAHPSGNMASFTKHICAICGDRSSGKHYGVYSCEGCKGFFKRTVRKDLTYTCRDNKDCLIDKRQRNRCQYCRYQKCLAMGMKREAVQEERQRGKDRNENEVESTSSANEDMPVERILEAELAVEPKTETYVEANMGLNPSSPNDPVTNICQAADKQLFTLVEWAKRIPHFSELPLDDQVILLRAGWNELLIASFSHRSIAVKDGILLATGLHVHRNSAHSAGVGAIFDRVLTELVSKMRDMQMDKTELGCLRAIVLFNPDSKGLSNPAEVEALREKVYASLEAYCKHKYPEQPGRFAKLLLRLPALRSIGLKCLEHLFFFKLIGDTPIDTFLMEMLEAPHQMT

N#C[C@@H]1CC(F)(F)CN1C(=O)CNC1CC2CCC(C1)N2c1ncccn1 (some centres not stated)
inactive: [1] | [2] | [3] | [4]

COCC(C)OCC(C)O (configuration not stated)
inactive: [2] | [3] | [4]

C#C[C@]1(O)CC[C@H]2[C@@H]3CCC4=CC(=O)CC[C@@H]4[C@H]3CC[C@@]21C
inactive: [5]

Nc1cccc2c(N)cccc12
active: [1] 33.3 µM
inactive: [2] | [3] | [4] | [6]

CC(=O)CC(C)(C)O
inactive: [1] | [2] | [3] | [4]

OC1CCC(C2CCCCC2)CC1 (configuration not stated)
active: [6] 50 µM

NC(=O)N1C(=O)C(C(=O)c2cc(Cl)cs2)c2cc(F)c(Cl)cc21 (configuration not stated)
inactive: [1] | [2] | [3] | [4]
active: [7] 37.4 µM | [6] 5.91 µM

CCC(=C(c1ccc(O)cc1)c1ccc(OCCN(C)C)cc1)c1ccccc1
inactive: [1] | [3]
active: [8] 79 µM | [9] 63.6 µM | [10] 69.4 µM | [11] 69.8 µM | [12] 73.1 µM | [13] 63.6 µM | [14] 81.2 µM | [15] 84 µM | [16] 82.6 µM | [17] 76.1 µM | [18] 80.8 µM | [7] 46.5 µM | [2] 22.5 µM | [4] 26.2 µM

O=C(/C=C/c1ccc(O)cc1)CC(=O)/C=C/c1ccc(O)cc1
inactive: [2] | [3] | [4]
active: [1] 16.3 µM

OCCC(F)(F)C(F)(F)C(F)(F)C(F)(F)C(F)(F)C(F)(F)C(F)(F)C(F)(F)F
inactive: [2] | [3] | [4]

CC(C)(C)c1ccc(O)c(C(C)(C)C)c1
active: [7] 108 µM

O=C(O)Cc1cc(I)c(Oc2cc(I)c(O)c(I)c2)c(I)c1
active: [19] 31.5 µM
not listed: [1] | [2] | [3] | [4] | [5] | [7]
inactive: all other assays above
